Compound activity (PubChem BioAssay)
Shown are actives, neighbours in structure and some others; about 6.7% of the full set was active somewhere.
T cruzi growth = T. cruzi proliferation inhibition. inhibition, % at 8.34 µM. T. cruzi beta-gal in NIH3T3, GalScreen luminescence, 90 h. 77,000 tested, 5.9% active;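 active means mean inhibition above about 93%, with at least 55% of replicates each passing it, limit read from the data, passing the limit was not always enough; inconclusive means only one of those two conditions holds; inactive means neither condition holds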
Pf Dd2 inh = P. falciparum Dd2 growth inhibition; SYBR Green, 72 h; stronger effect = lower value; activity change, % at 10 µM; 94,000 tested, 2.3% active; in the data active means activity change below about -80%; inconclusive means no clear call, values can overlap the other calls
C diff growth = C. difficile growth inhibition. Clostridium difficile clinical isolate growth, OD600, 24 h; stronger effect = lower value. growth activity, negative = inhibition, % at 16 µg/mL (by protocol). 86,000 tested, 0.25% active;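 active means mean growth activity at or below -80% and every replicate also at or below -80%; inconclusive means mean at or below -80% but some replicate above -80%; inactive means mean growth activity above -80%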
Hits are given with their value; n = inactive; u = inconclusive; x = not tested or not shown; ! = not confirmed by another sample.

SMILES	T cruzi growth	Pf Dd2 inh	C diff growth
C[C@H](CO)N1C[C@H](C)[C@H](CN(C)C(=O)Nc2ccc(C(F)(F)F)cc2)OCCCC[C@H](C)Oc2ccc(NS(=O)(=O)c3ccc(Cl)cc3)cc2C1=O	n	n	n
CCCNC(=O)Nc1ccc2c(c1)OC[C@@H](C)N(Cc1ccccc1)C[C@@H](C)[C@H](OC)CN(C)C2=O	n	-87	n
COc1ccccc1C#Cc1ccc2c(c1)O[C@@H](CN(C)C)[C@@H](C)CN([C@@H](C)CO)S2(=O)=O	x	n	n
Cc1ccccc1-c1ccc(C2[C@@H]3CN(Cc4ccc5c(c4)OCO5)C[C@H]2N3)cc1 (some centres undefined)	x	n	-94
Cc1ccc(S(=O)(=O)N(C)C[C@@H]2OCCCC[C@@H](C)Oc3ccc(NC(=O)Nc4ccc(F)cc4)cc3C(=O)N([C@@H](C)CO)C[C@H]2C)cc1	x	n	x
C[C@@H]1CN([C@H](C)CO)C(=O)c2cc(NC(=O)NC3CCCCC3)ccc2O[C@@H](C)CCCCO[C@@H]1CN(C)C(=O)Nc1ccc(F)cc1	x	-88	n
c1cncc(-c2ccc(C3[C@@H]4CN(Cc5ccc6c(c5)OCO6)C[C@H]3N4)cc2)c1 (some centres undefined)	x	n	n
COc1cccc(S(=O)(=O)Nc2ccc3c(c2)OC[C@H](C)N(Cc2ccccc2F)C[C@H](C)[C@@H](OC)CN(C)C3=O)c1	x	n	n
COC(=O)[C@@H]1[C@@H](CO)[C@@H]2Cn3c(ccc(C4=CCCCC4)c3=O)[C@@H]2N1CCC(F)(F)F	n	x	n
N#C[C@@H]1[C@@H](c2ccc(C#Cc3ccccc3F)cc2)[C@H](CO)N1C(=O)c1cccnc1	n	n	n
C[C@@H]1CN([C@@H](C)CO)C(=O)c2cc(NC(=O)NC3CCCCC3)ccc2O[C@@H](C)CCCCO[C@@H]1CN(C)S(=O)(=O)c1cccs1	n	-88.9	n
COc1cccc(C(=O)Nc2ccc3c(c2)C(=O)N(C)C[C@@H](OC)[C@@H](C)CN(CCc2ccccc2)[C@H](C)CO3)c1	n	n	x
C[C@@H]1CCCCO[C@@H](CN(C)Cc2ccc(C(F)(F)F)cc2)[C@H](C)CN([C@H](C)CO)C(=O)c2cc(NC(=O)CCCN(C)C)ccc2O1	n	-88.9	n
C[C@@H]1CN([C@H](C)CO)C(=O)c2cc(NC(=O)NC3CCCCC3)ccc2O[C@@H](C)CCCCO[C@H]1CN(C)S(=O)(=O)c1ccc(Cl)cc1	n	x	n
COc1ccc2c3c(n(C)c2c1)[C@@H](CO)NCC31CN(C(=O)c2cccc(F)c2)C1	x	-82	n
CCCNC(=O)N1CC2(CCN(S(=O)(=O)c3cccc(OC)c3)CC2)c2c(n(C)c3cc(OC)ccc23)[C@H]1CO	x	n	n
C[C@H]1CN([C@@H](C)CO)S(=O)(=O)c2ccc(C3=CCCCC3)cc2O[C@H]1CN(C)C(=O)c1ccccc1	n	n	n
C[C@H](CO)N1C[C@H](C)[C@@H](CN(C)CC2CCCCC2)OCCCC[C@H](C)Oc2ccc(NC(=O)Cc3ccccc3)cc2C1=O	n	n	n
C[C@@H]1CN([C@H](C)CO)C(=O)c2cc(NC(=O)NC3CCCCC3)ccc2O[C@@H](C)CCCCO[C@H]1CN(C)Cc1ccc(C(F)(F)F)cc1	n	-93.7	n
N#C[C@@H]1[C@H](c2ccc(C3=CCCC3)cc2)[C@H](CO)N1S(=O)(=O)c1cccc(F)c1	n	n	n
C[C@@H]1CN([C@H](C)CO)C(=O)c2cccc(NC(=O)CCCCCC(=O)Nc3ccccc3N)c2O[C@@H]1CN(C)Cc1ccc(Oc2ccccc2)cc1	x	-91	n
CC(C)OC(=O)N(C)C[C@@H]1OCc2cn(nn2)CCCC(=O)N([C@@H](C)CO)C[C@@H]1C	n	n	x
C[C@@H]1CN([C@@H](C)CO)C(=O)c2cc(NC(=O)c3ccncc3)ccc2O[C@@H](C)CCCCO[C@H]1CN(C)Cc1ccc(C(F)(F)F)cc1	n	-81.1	n
C[C@H](CO)N1C[C@H](C)[C@@H](CN(C)Cc2cccc(C(F)(F)F)c2)OCc2cn(nn2)CCCC1=O	n	n	n
CCCC#Cc1ccc([C@@H]2[C@@H](CO)N3CCCCN(S(=O)(=O)c4ccccc4F)C[C@@H]23)cc1	n	n	n
SMILES	T cruzi growth	Pf Dd2 inh	C diff growth
C[C@@H]1CCCCO[C@H](CN(C)Cc2ccc(C(F)(F)F)cc2)[C@@H](C)CN([C@H](C)CO)C(=O)c2cc(NC(=O)CCC(F)(F)F)ccc2O1	n	n	n
C[C@@H]1CN([C@@H](C)CO)C(=O)c2cccc(NC(=O)CCCCCC(=O)Nc3ccccc3N)c2O[C@@H]1CN(C)Cc1ccc(Oc2ccccc2)cc1	x	-91	n
Cc1ccccc1-c1cnc2c(c1)C(=O)N([C@@H](C)CO)C[C@@H](C)[C@@H](CN(C)C(=O)c1ccccc1)O2	n	n	n
CC(C)C#Cc1ccc([C@H]2[C@H](CO)N3CCCCN(CC4CC4)C[C@@H]23)cc1	n	n	n
C[C@@H]1CN([C@@H](C)CO)C(=O)c2cccc(NS(=O)(=O)c3ccccc3)c2O[C@H]1CN(C)Cc1ccc(-c2ccccc2)cc1	n	-84	x
C[C@H]1CCCCO[C@H](CN(C)C(=O)Cc2ccccc2)[C@@H](C)CN([C@@H](C)CO)C(=O)c2cc(N(C)C)ccc2O1	n	n	n
COc1ccc(CN2C[C@H](O)COC[C@H]3O[C@H](CC(=O)NCc4ccccc4Cl)CC[C@@H]32)cc1	n	n	n
C[C@@H]1CCCCO[C@@H](CN(C)C(=O)CCCN(C)C)[C@@H](C)CN([C@@H](C)CO)C(=O)c2cc(NC(=O)C3CCCCC3)ccc2O1	n	n	n
COc1ccc(NC(=O)N(C)C[C@H]2OCc3ccccc3-c3c(n(C)c4ccccc34)C(=O)N([C@@H](C)CO)C[C@@H]2C)c(OC)c1	n	-85	n
CCCC#Cc1cnc2c(c1)C(=O)N([C@@H](C)CO)C[C@H](C)[C@H](CN(C)C(=O)Nc1cccc(F)c1)O2	x	-88	n
COc1ccc(CN2C[C@H](C)[C@@H](OC)CN(C)C(=O)c3ccc(NC(=O)c4nc5ccccc5s4)cc3OC[C@@H]2C)cc1	n	-90.0	n
Cc1noc(C)c1NC(=O)Nc1ccc2c(c1)C(=O)N([C@H](C)CO)C[C@H](C)[C@@H](CN(C)C(=O)Nc1ccc(C(F)(F)F)cc1)OCCCC[C@@H](C)O2	n	n	n
Cc1ccccc1S(=O)(=O)N1[C@@H](C#N)[C@@H](c2ccc(-c3ccc(F)cc3)cc2)[C@@H]1CO	107	n	n
COc1ccc2c3c(n(C)c2c1)[C@@H](CO)N(C(=O)NC(C)C)CC31CN(C(=O)NC(C)C)C1	x	n	n
CCCC#Cc1cnc2c(c1)C(=O)N([C@H](C)CO)C[C@@H](C)[C@@H](CN(C)C(=O)Nc1cccc(F)c1)O2	n	n	n
C[C@H]1CN([C@@H](C)CO)C(=O)c2cccc(NC(=O)C3CCCCC3)c2O[C@@H]1CN(C)Cc1ccc(C(=O)Nc2ccccc2N)cc1	n	-87.9	n
C/C=C/c1ccc(C2[C@H]3CNC[C@@H]2N3S(=O)(=O)c2cccc(OC)c2)cc1 (some centres undefined)	x	n	n
C[C@H]1CN([C@@H](C)CO)C(=O)c2cccc(NC(=O)c3ccncc3)c2O[C@H]1CN(C)Cc1ccncc1	n	n	n
CC(C)CC#Cc1ccc2c(c1)O[C@@H](CN(C)Cc1ccc3c(c1)OCO3)[C@@H](C)CN([C@@H](C)CO)S2(=O)=O	n	n	n
